Molecules are shown by their SMILES. Out of some 39,000 compounds screened, about 3,300 (8.5%) were called active. The sample holds actives, similar compounds and a random draw of the others, so the mix is not that of the screen.

This assay concerns HepG2. The assay is described as follows: cytotoxicity call (relative viability < 0.9). Particulars: 10 µM.
In the case of `C[C@@H]1CCCCO[C@@H](CN(C)C(=O)CCCN(C)C)[C@@H](C)CN([C@H](C)CO)C(=O)c2cc(NS(C)(=O)=O)ccc2O1`, the cytotoxicity call was “inactive”. `CC(C)NC(=O)N(C)C[C@@H]1Oc2ccc(NC(=O)c3ccncc3)cc2CC(=O)N([C@@H](C)CO)C[C@H]1C`: the cytotoxicity call is “inactive”.

For the molecule `COc1ccc(CN(C)C[C@@H]2OCCCC[C@@H](C)Oc3ccc(NS(=O)(=O)c4ccc(OC)cc4)cc3C(=O)N([C@H](C)CO)C[C@H]2C)cc1`, the cytotoxicity call is “inactive”.

As for `C[C@H]1CN([C@@H](C)CO)C(=O)c2cccc(NC(=O)Nc3ccc(C(F)(F)F)cc3)c2O[C@H]1CN(C)S(=O)(=O)c1ccc(Cl)cc1`, the cytotoxicity call was “active”.

Regarding `Cc1ccc(S(=O)(=O)N(C)C[C@H]2OCCCC[C@H](C)Oc3ccc(NC(=O)Nc4ccc(F)cc4)cc3C(=O)N([C@@H](C)CO)C[C@H]2C)cc1`, the cytotoxicity call was “inactive”. Consider `COc1cc2ccc(=O)oc2c(OC)c1OC`, for which the cytotoxicity call is “inactive”.

As for `COc1ccc(/C=C/C(=O)C=C(O)/C=C/c2ccc(OC)c(OC)c2)cc1OC`, the cytotoxicity call was “inactive”. In the case of `CCCCCCCCCCCCCCCC(=O)CCO`, the cytotoxicity call is “inactive”.

With `COC(=O)[C@H](Cc1ccccc1)NC(=O)[C@@H](N)CC(=O)O`, the cytotoxicity call was “inactive”.

Turning to `C[C@@H]1CN([C@@H](C)CO)C(=O)c2c(c3ccccc3n2C)-c2ccccc2CO[C@H]1CN(C)C(=O)CCC(F)(F)F`, the cytotoxicity call was “inactive”.

Regarding `COCC(=O)Nc1ccc2c(c1)C(=O)N(C)C[C@H](OC)[C@H](C)CN(Cc1cccc(F)c1)[C@H](C)CO2`, the cytotoxicity call was “inactive”. `COc1ccc(CN(C)C[C@H]2OCCCC[C@@H](C)Oc3ccc(NC(=O)Nc4ccccc4)cc3C(=O)N([C@@H](C)CO)C[C@H]2C)cc1`: the cytotoxicity call is “active”. For the molecule `O=P(O)(O)CN1CCN(CP(=O)(O)O)CCN(CP(=O)(O)O)CCN(CP(=O)(O)O)CC1`, the cytotoxicity call was “inactive”. The value for `C[C@@H]1CN([C@@H](C)CO)C(=O)Cc2cc(NC(=O)Nc3cccc4ccccc34)ccc2O[C@H]1CN(C)Cc1ccc(Oc2ccccc2)cc1` was “inactive”; that for `Cc1ccc(S(=O)(=O)Nc2ccc3c(c2)C(=O)N([C@H](C)CO)C[C@H](C)[C@@H](CN(C)C(=O)Nc2cccc4ccccc24)OCCCC[C@@H](C)O3)cc1` was “inactive”. The value for `Cc1ccc(S(=O)(=O)N(C)C[C@H]2Oc3ccc(NS(=O)(=O)c4cn(C)cn4)cc3CC(=O)N([C@H](C)CO)C[C@@H]2C)cc1` was “inactive”; that for `C[C@H]1CCCCO[C@H](CN(C)C(=O)Nc2cccc3ccccc23)[C@@H](C)CN([C@@H](C)CO)C(=O)c2cc(NC(=O)Cc3ccccc3)ccc2O1` was “inactive”. Regarding `CC(C)NC(=O)N(C)C[C@@H]1OCCCC[C@@H](C)Oc2ccc(NC(=O)C3CCCCC3)cc2C(=O)N([C@H](C)CO)C[C@H]1C`, the cytotoxicity call is “inactive”. For the molecule `CCOc1cc2ncc(C#N)c(Nc3ccc(OCc4ccccn4)c(Cl)c3)c2cc1NC(=O)/C=C/[C@H]1CCCN1C`, the cytotoxicity call is “active”. In the case of `CN1CCN(C(=O)C[C@H]2CC[C@@H]3[C@H](COc4ccc(NC(=O)c5ccc(F)c(F)c5)cc4C(=O)N3C)O2)CC1`, the cytotoxicity call was “inactive”. Consider `O=C(Cc1ccc(-c2ccccc2)cc1)Nc1c(C(=O)Nc2ccc3c(c2)OCCO3)oc2ccccc12`, for which the cytotoxicity call was “inactive”. Consider `C=CCC[C@H](Cc1ccc(F)cc1)C(=O)OC[C@@H](Cc1c[nH]c2ccccc12)NC(=O)[C@H](CC=C)CC(=O)N[C@@H](CO)Cc1ccccc1`, for which the cytotoxicity call is “active”. As to `C[C@H]1CCCCO[C@H](CN(C)CC2CCCCC2)[C@@H](C)CN([C@@H](C)CO)C(=O)c2cc(NS(=O)(=O)c3ccc(Cl)cc3)ccc2O1`, the cytotoxicity call was “inactive”.

The values are drawn from the antibiotic and cytotoxicity screens of Wong et al. (2023).
